# Screening data (PubChem)
# Only some compounds are listed: those with a hit (about 3.5% of all), similar ones and a draw of the others.
# FBW7 activator: activators of human E3 ligase FBW7; Q969H0; AlphaScreen FBW7–phospho-cyclin E peptide binding, activator screen; normalized activity (activation), % at 26.1 µM; 650,000 compounds, 0.13% hits; in the data active = normalized activity above about 1.9%;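 note: purified mutant Fbw7 with reduced substrate affinity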
# TEAD-YAP block: TEAD-YAP interaction inhibition; HEK-TIYL cells, TEAD-Gal4/YAP UAS-luciferase luminescence; inhibition, % at 9.12 µM; 640,000 compounds, 1.4% hits; AID 1259422; in the data active = inhibition above about 32%;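 note: 0% = median of test compound wells and 100% = reference inhibitor wells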
# GPR151 ag: human GPR151 activation | PathHunter beta-arrestin GPR151 cells, luminescence | activation, % at 11.2 µM | 650,000 compounds, 1% hits | AID 1508602; in the data active = activation above about 4.9%;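 note: 0% = median of compound wells and 100% = cells with positive control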
# MITF inh: inhibitors of human MITF. O75030. AlphaScreen MITF homodimerization, bead proximity signal. inhibition, % at 2.6 µM. 650,000 compounds, 0.91% hits; in the data active = inhibition above about 50%;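 note: 0% = vehicle wells with protein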
# Target sequence (O75030 whole entry, looked up): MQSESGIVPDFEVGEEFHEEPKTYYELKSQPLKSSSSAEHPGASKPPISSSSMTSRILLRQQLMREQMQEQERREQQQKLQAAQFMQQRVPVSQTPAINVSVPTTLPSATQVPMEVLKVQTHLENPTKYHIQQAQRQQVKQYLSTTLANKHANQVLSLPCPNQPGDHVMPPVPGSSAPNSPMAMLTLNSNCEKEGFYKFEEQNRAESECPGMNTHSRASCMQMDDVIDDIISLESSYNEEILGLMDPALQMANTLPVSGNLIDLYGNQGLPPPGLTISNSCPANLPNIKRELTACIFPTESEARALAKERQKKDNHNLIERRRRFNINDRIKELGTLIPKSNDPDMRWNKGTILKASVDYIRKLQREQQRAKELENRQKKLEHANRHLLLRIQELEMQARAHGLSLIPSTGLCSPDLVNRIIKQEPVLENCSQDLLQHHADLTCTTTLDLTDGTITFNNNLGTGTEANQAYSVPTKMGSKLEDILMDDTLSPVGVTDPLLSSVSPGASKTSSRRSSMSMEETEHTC
# MITF confirm: human MITF inhibition, confirmation; shares compounds with MITF inh; AlphaScreen MITF homodimerization, biotin/His-MITF beads; inhibition, % at 2.6 µM; 4,700 compounds, 16% hits;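 active = inhibition above a cutoff derived from the DMSO control wells, cut at about 28% in these data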;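 note: 0% = MITF dimer wells with DMSO only; inhibitors lower the bead chemiluminescence by keeping MITF from dimerizing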
# AlphaScreen DR: AlphaScreen optical interference, dose response counter-screen | AlphaScreen optical interference counterscreen, cell-free | IC50, µM | shares compounds with MITF inh | AID 1259373 | 480 compounds, 6% hits; call rule not given here
# AlphaScreen intf2: AlphaScreen optical interference, counter-screen | LysRS AlphaScreen counterscreen, signal interference, triplicate | 4,700 compounds, 7.6% hits | shares compounds with MITF inh | inhibition, % at 2.6 µM | AID 1259376;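 active = inhibition above a cutoff derived from the DMSO control wells, cut at about 30% in these data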
# Active calls of the source: *; nt = not tested or not shown.
SMILES,FBW7 activator,TEAD-YAP block,GPR151 ag,MITF inh,MITF confirm,AlphaScreen intf2,others
CCN1CCN(C(=O)COc2ccccc2F)CC1,0,-5,4,2,nt,nt,
Cc1nc2ccc(P(=O)(O)O)cc2s1,0,6,3,55*,12,40*,
CC(=O)c1ccc(N2CCN(Cc3ccc(F)c(F)c3)CC2)cc1,0,-8,2,45,nt,nt,
O=C(O)CCn1cc(C=C2C(=O)NC(=S)NC2=O)c(-c2cccc(Cl)c2)n1,0,10,0,1,nt,nt,
COc1ccc2oc3c(c2c1)NC(=O)CN=C3c1ccc(F)cc1,0,1,-2,20,nt,nt,
CN(C)c1ccc(/C=C2\C(=O)NC(=O)N(Cc3ccccc3Cl)C2=O)cc1,-1,10,2,9,nt,nt,
COc1ccc(CN2CCN(Cc3ccccc3Br)CC2)cc1Br,0,-7,0,75*,4,2,
CCOc1ccc(NC(=O)CCc2nc(C3=CCN(C)CC3)no2)cc1,-2,2,-1,83*,93*,70*,
Brc1cccc(CN2CCN(Cc3cccc(Br)c3)CC2)c1,1,2,0,77*,-3,10,
Cc1ccccc1CN1CCN(Cc2cccc(F)c2)CC1,0,-1,0,80*,10,15,
CCOc1cc(CN2CCN(C(C)CC)CC2)ccc1OC (centres undefined),0,-6,1,74*,-3,-9,
CC(=O)c1ccc(N2CCN(Cc3ccc(F)cc3F)CC2)cc1,0,-7,-1,55*,2,4,
CN(C)[C@@H]1C(=O)C(C(N)=O)=C(O)[C@@]2(O)C(=O)C3=C(O)c4c(O)ccc(Cl)c4[C@@](C)(O)[C@H]3C[C@@H]12,0,-13,-1,-5,nt,nt,
Cc1cccc(CC(=O)N2CCN(Cc3nc4ccccc4[nH]3)CC2)c1,-1,7,1,55*,9,19,
O=C1CN=C(c2cccc(Cl)c2)c2cc([N+](=O)[O-])ccc2N1,0,-15,1,8,nt,nt,
CN1CCN(Cc2ccccc2Cl)CC1,0,14,0,64*,3,7,
CCN1CCN(c2cc(N(CC)CC)c(F)cc2[N+](=O)[O-])CC1,0,8,1,13,nt,nt,
Oc1ccc(-c2ccccc2)cc1,0,-13,-2,-6,nt,nt,
COc1ccc(/C=C/c2nc3ccccc3c(=O)n2-c2ccc(C)cc2C)cc1,0,1,2,-11,nt,nt,
CCC(C)N1CCN(Cc2ccc(F)cc2)CC1 (centres undefined),0,-1,-1,59*,-4,2,
CCC(C)N1CCN(Cc2ccc(Br)cc2)CC1 (centres undefined),0,-8,0,71*,6,11,
C=CCN1C(=O)/C(=C/c2ccc(OC)cc2OC)C(=O)NC1=S,0,14,1,-2,nt,nt,
CC1(C)COC(Nc2cccc(Cl)c2)=N1,0,-10,1,-9,nt,nt,
O=C(COc1ccc(Cl)cc1)N1CCN(Cc2cccc(F)c2)CC1,0,-1,0,68*,-2,2,
CSc1ccc(CN2CCN(Cc3ccc(Br)cc3)CC2)cc1,0,-2,2,78*,14,13,
SMILES,FBW7 activator,TEAD-YAP block,GPR151 ag,MITF inh,MITF confirm,AlphaScreen intf2,others
Clc1cccc(CN2CCN(Cc3ccccc3Br)CC2)c1,0,-6,-1,77*,9,4,
CCC(C)N1CCN(Cc2ccc(OC)c(OC)c2OC)CC1 (centres undefined),0,4,0,69*,-1,-7,
CCC(C)N1CCN(Cc2cccc(Cl)c2)CC1 (centres undefined),0,3,1,27,nt,nt,
COc1ccc(C2(CN)CCCC2)cc1,0,1,0,0,nt,nt,
OCCN1CCN(Cc2ccc(F)c(Br)c2)CC1,0,2,0,73*,-4,-4,
CC(C)CN1CCN(Cc2ccccc2F)CC1CCO (centres undefined),0,-4,-2,-11,nt,nt,
CCCCOc1cc(N(CC)CC)ccc1C=C1C(=O)NC(=O)NC1=O,0,-2,0,4,nt,nt,
OCCN1CCN(Cc2ccc(Cl)c(Cl)c2)CC1,0,5,2,83*,6,1,
Cc1ccc(-n2c(/C=C/c3ccc([N+](=O)[O-])cc3)nc3ccccc3c2=O)cc1C,0,7,0,9,nt,nt,
CC(C)(C)n1cc(C(=O)c2ccccc2O)cn1,0,-35,1,9,nt,nt,
COC(=O)C1C2c3ccccc3OC1(C)N=c1s/c(=C\c3ccccc3)c(=O)n12 (centres undefined),0,-3,-3,4,nt,nt,
CCOC(=O)N1CCC(NC(=O)CCc2nc(C3=CCN(C)CC3)no2)CC1,0,7,-1,53*,35*,15,AlphaScreen DR=>6.5
COc1ccccc1CC(=O)N1CCN(Cc2ccccc2)CC1,0,-8,2,0,nt,nt,
O=C(Oc1cccc2cccnc12)c1cc(S(=O)(=O)N2CCOCC2)ccc1Cl,0,-11,-1,-3,nt,nt,
OCCN1CCN(Cc2ccc(Cl)cc2Cl)CC1,0,8,0,51*,2,1,
CN(CCO)c1ccc([N+](=O)[O-])c2nonc12,1,4,0,28,nt,nt,
O=C(c1ccc2c(c1)ncn2C1CCCCCC1)N1CCC2(CC1)OCCO2,0,-11,0,-1,nt,nt,
CC(=O)c1ccc(N2CCN(Cc3cc(F)ccc3F)CC2)cc1,0,2,-1,61*,0,3,
Brc1ccc(CNCCc2c[nH]c3ccccc23)cc1,1,7,3,55*,11,19,
COc1cccc(CN2CCN(Cc3ccccc3Br)CC2)c1,0,-6,-1,73*,6,15,
CCOc1cc(CN2CCN(Cc3ccccc3)CC2)ccc1O,0,1,4,56*,5,-3,
C=CCc1cc(/C=C2/C(=O)NC(=S)N(CC=C)C2=O)cc(OC)c1O,0,-10,-1,10,nt,nt,
CCC(C)N1CCN(Cc2cccc(F)c2)CC1 (centres undefined),0,4,0,-1,nt,nt,
O=C(Cc1ccccc1)N1CCN(Cc2ccccn2)CC1,-1,0,0,47,nt,nt,
Cn1cccc1CN1CCN(C(=O)COc2ccccc2)CC1,1,-14,-1,53*,6,17,
CCOC(=O)C1C2NC(=S)N(c3ccc(C)cc3)C1(C)Oc1ccc(OC)cc12 (centres undefined),-1,2,0,43,nt,nt,
CCc1ccc(CN2CCN(Cc3ccccc3Br)CC2)cc1,0,3,1,57*,-2,6,
Fc1cccc(F)c1CN1CCN(c2ccccc2)CC1,0,6,-1,56*,3,-7,
CCOc1ccc(CN2CCN(Cc3ccc(Cl)cc3)CC2)cc1,0,4,0,58*,20,14,
CCc1ccc(CN2CCN(C(C)C)CC2)cc1,0,-8,-2,81*,29*,-9,AlphaScreen DR=>6.9
